PubChem BioAssay (EPA / NIEHS)
Calls of active or inactive are those of the source. How the source made its calls: active means hit-call score of the fitted dose curve at least 0.9, where 1 is the maximum; inactive means score below 0.9.

What was measured:
[1] = read-out: Vascular cell adhesion molecule 1 (VCAM1), VCAM1 (gene 7412); test: BSK_4H_VCAM1: BioMAP Diversity Plus: 4H Assay for Vascular cell adhesion molecule 1 (VCAM1) Biomarker Activity (AID 2283033); details: primary human endothelial cells (HUVEC); actives raise or lower the signal;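 on outcome: cell-surface VCAM-1 protein measured by ELISA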
Procedure, shortened: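 ELISA read-out of VCAM-1 on human umbilical vein endothelium 24 hours after chemical dosing; gain or loss of signal was fitted relative to DMSO, with sulforhodamine B staining of parallel cultures flagging overt cytotoxicity.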

[2] = read-out: Interferon-gamma inducible Protein 10 (IP10), CXCL10 (gene 3627); test: BSK_BE3C_IP10: BioMAP Diversity Plus: BE3C Assay for Interferon-gamma inducible Protein 10 (IP10) Biomarker Activity (AID 2283034); details: primary human bronchial epithelial cells; actives raise or lower the signal
Procedure, shortened: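 Chemical is dosed onto human lung bronchial epithelial primary cells, cultures are incubated 24 h, and IP-10 is then quantified by ELISA. Gain or loss of signal is fitted in both directions relative to DMSO.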

[3] = read-out: Transforming growth factor beta 1 (TGFb1), TGFB1 (gene 7040); test: BSK_BE3C_TGFb1: BioMAP Diversity Plus: BE3C Assay for Transforming growth factor beta 1 (TGFb1) Biomarker Activity (AID 2283036;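 on outcome: TGF-b1 protein level measured by ELISA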); details: primary human bronchial epithelial cells; actives raise or lower the signal
Procedure, shortened: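 Primary human lung bronchial epithelial cells; compound exposure 24 h; TGF-b1 by ELISA; bidirectional fit, DMSO baseline. Parallel SRB total-protein staining for cytotoxicity.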

[4] = read-out: Plasminogen activator inhibitor-1 (PAI1), SERPINE1 (gene 5054); test: BSK_BE3C_PAI1: BioMAP Diversity Plus: BE3C Assay for Plasminogen activator inhibitor-1 (PAI1) Biomarker Activity (AID 2283037); details: primary human bronchial epithelial cells; actives raise or lower the signal
Procedure, shortened: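 Primary human lung bronchial epithelial cells; chemical dosing; 24 h; PAI-1 measured by ELISA; bidirectional fit referenced to DMSO as negative control.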

[5] = read-out: urokinase plasminogen activator (uPA), PLAU (gene 5328); test: BSK_BE3C_uPA: BioMAP Diversity Plus: BE3C Assay for urokinase plasminogen activator (uPA) Biomarker Activity (AID 2283038); details: primary human bronchial epithelial cells; actives raise or lower the signal;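 further: uPA protein level quantified by ELISA in cell cultures; uPA read one day after compound addition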
Procedure, shortened: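 Measured by ELISA: uPA from human primary bronchial epithelial cells 24 h after chemical treatment. Values derive from bidirectional curve fitting with DMSO serving as negative control. Total protein by SRB staining in parallel wells flagged overt cytotoxicity.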

[6] = read-out: Urokinase-type plasminogen activator receptor (uPAR), PLAUR (gene 5329); test: BSK_BE3C_uPAR: BioMAP Diversity Plus: BE3C Assay for Urokinase-type plasminogen activator receptor (uPAR) Biomarker Activity (AID 2283039); details: primary human bronchial epithelial cells; actives raise or lower the signal;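 on outcome: uPAR protein level measured by ELISA on the cells; cells exposed to compound for one day before measurement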
Procedure, shortened: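 Human bronchial epithelial primary cells; chemical exposure 24 h; uPAR by ELISA; bidirectional fit vs DMSO control.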

[7] = read-out: Interleukin-6 (IL6), IL6 (gene 3569); test: BSK_CASM3C_IL6: BioMAP Diversity Plus: CASM3C Assay for Interleukin-6 (IL6) Biomarker Activity for (AID 2283040); details: primary human coronary artery smooth muscle cells; actives raise or lower the signal
[8] = read-out: Tissue plasminogen activator (tPA), PLAT (gene 5327); test: BSK_BE3C_tPA: BioMAP Diversity Plus: BE3C Assay for Tissue plasminogen activator (tPA) Biomarker Activity (AID 2283041); details: primary human bronchial epithelial cells; actives raise or lower the signal;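 further: tPA level quantified by ELISA one day after compound addition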
Procedure, shortened: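 Primary human lung bronchial epithelial cultures receive test chemical; after 24 h, tPA is quantified by ELISA, and gain or loss of signal is fitted bidirectionally relative to DMSO baseline.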

[9] = read-out: Interleukin-8 (IL8), CXCL8 (gene 3576); test: BSK_CASM3C_IL8: BioMAP Diversity Plus: CASM3C Assay for Interleukin-8 (IL8) Biomarker Activity (AID 2283042); details: primary human coronary artery smooth muscle cells; actives raise or lower the signal;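 further: IL-8 protein level quantified by ELISA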
[10] = read-out: Human Leukocyte Antigen - DR isotype (HLADR), HLA-DRA (gene 3122); test: BSK_CASM3C_HLADR: BioMAP Diversity Plus: CASM3C Assay for Human Leukocyte Antigen - DR isotype (HLADR) Biomarker Activity (AID 2283043); details: primary human coronary artery smooth muscle cells; actives raise or lower the signal;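 further: cell-surface HLA-DR protein level quantified by ELISA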
[11] = read-out: Macrophage colony-stimulating factor (MCSF), CSF1 (gene 1435); test: BSK_CASM3C_MCSF: BioMAP Diversity Plus: CASM3C Assay for Macrophage colony-stimulating factor (MCSF) Biomarker Activity (AID 2283044); details: primary human coronary artery smooth muscle cells; actives raise or lower the signal;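 further: M-CSF protein amount quantified by ELISA after 24 h exposure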
[12] = read-out: Low-density lipoprotein receptor (LDLR), LDLR (gene 3949); test: BSK_CASM3C_LDLR: BioMAP Diversity Plus: CASM3C Assay for Low-density lipoprotein receptor (LDLR) Biomarker Activity (AID 2283045); details: primary human coronary artery smooth muscle cells; actives raise or lower the signal;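 further: LDLR protein level on the cell surface quantified by ELISA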
[13] = read-out: Monocyte Chemoattractant Protein-1 (MCP1), CCL2 (gene 6347); test: BSK_CASM3C_MCP1: BioMAP Diversity Plus: CASM3C Assay for Monocyte Chemoattractant Protein-1 (MCP1) Biomarker Activity (AID 2283046); details: primary human coronary artery smooth muscle cells; actives raise or lower the signal;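 further: MCP-1 level quantified by ELISA 24 h after dosing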
[14] = BSK_CASM3C_Proliferation: Cell Proliferation Assessment in the BioMAP Diversity Plus: CASM3C Assay (AID 2283047); details: primary human coronary artery smooth muscle cells;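 further: sulforhodamine B total protein stain as relative cell number at 560 nm; sub-confluent cells exposed 48 h before staining; fitted both ways against DMSO so gain or loss of cell number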
[15] = read-out: Monokine induced gamma interferon (MIG), CXCL9 (gene 4283); test: BSK_CASM3C_MIG: BioMAP Diversity Plus: CASM3C Assay for Monokine induced gamma interferon (MIG) Biomarker Activity (AID 2283048); details: primary human coronary artery smooth muscle cells; actives raise or lower the signal;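 further: MIG protein level measured by ELISA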
[16] = read-out: serum amyloid A (SAA), SAA1 (gene 6288); test: BSK_CASM3C_SAA: BioMAP Diversity Plus: CASM3C Assay for serum amyloid A (SAA) Biomarker Activity (AID 2283049); details: primary human coronary artery smooth muscle cells; actives raise or lower the signal;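 further: SAA protein level quantified by ELISA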
[17] = BSK_CASM3C_SRB: Viability Assessment in the BioMAP Diversity Plus: CASM3C Assay (AID 2283050); details: primary human coronary artery smooth muscle cells;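 further: total protein by SRB staining as cytotoxicity measure in parallel cultures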
[18] = read-out: Thrombomodulin, THBD (gene 7056); test: BSK_CASM3C_Thrombomodulin: BioMAP Diversity Plus: CASM3C Assay for Thrombomodulin Biomarker Activity (AID 2283051); details: primary human coronary artery smooth muscle cells; actives raise or lower the signal;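 further: thrombomodulin protein level measured by ELISA 24 h after dosing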
[19] = read-out: Tissue Factor, F3 (gene 2152); test: BSK_CASM3C_TissueFactor: BioMAP Diversity Plus: CASM3C Assay for Tissue Factor Biomarker Activity (AID 2283052); details: primary human coronary artery smooth muscle cells; actives raise or lower the signal;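 further: cell surface tissue factor protein level read by ELISA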
[20] = read-out: Monokine induced gamma interferon (MIG), CXCL9 (gene 4283); test: BSK_BE3C_MIG: BioMAP Diversity Plus: BE3C Assay for Monokine induced gamma interferon (MIG) Biomarker Activity (AID 2283035); details: primary human bronchial epithelial cells; actives raise or lower the signal;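 further: MIG protein measured by ELISA in BE3C cultures after 24 h of dosing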
Procedure, shortened: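 MIG level was determined by ELISA after 24 h chemical treatment of primary human bronchial epithelial cells. Values were fitted bidirectionally with DMSO as the negative control and activity baseline.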

Compound: CCCOC(=O)NCCCN(C)C
- outcome [1]: inactive
- outcome [2]: inactive
- outcome [3]: inactive
- outcome [4]: inactive
- outcome [5]: inactive
- AC50 [6]: 148 nM (active)
- outcome [7]: inactive
- outcome [8]: inactive
- outcome [9]: inactive
- outcome [10]: inactive
- outcome [11]: inactive
- outcome [12]: inactive
- outcome [13]: inactive
- outcome [14]: inactive
- outcome [15]: inactive
- outcome [16]: inactive
- outcome [17]: inactive
- outcome [18]: inactive
- outcome [19]: inactive

Compound: c1ccc(Nc2ccccc2)cc1
- outcome [1]: inactive
- outcome [2]: inactive
- AC50 [3]: 3970 nM (active)
- outcome [4]: inactive
- outcome [5]: inactive
- outcome [6]: inactive
- outcome [7]: inactive
- outcome [8]: inactive
- outcome [9]: inactive
- outcome [10]: inactive
- outcome [11]: inactive
- outcome [12]: inactive
- outcome [13]: inactive
- outcome [14]: inactive
- outcome [15]: inactive
- outcome [16]: inactive
- outcome [17]: inactive
- outcome [18]: inactive
- outcome [19]: inactive

Compound: COCCO
- outcome [1]: inactive
- outcome [2]: inactive
- outcome [3]: inactive
- outcome [4]: inactive
- outcome [5]: inactive
- outcome [6]: inactive
- outcome [7]: inactive
- outcome [8]: inactive
- outcome [9]: inactive
- outcome [10]: inactive
- outcome [11]: inactive
- outcome [12]: inactive
- outcome [13]: inactive
- outcome [14]: inactive
- outcome [15]: inactive
- outcome [16]: inactive
- outcome [17]: inactive
- outcome [18]: inactive
- outcome [19]: inactive

Compound: O=C(c1ccc(O)cc1O)c1ccc(O)cc1O
- outcome [1]: inactive
- AC50 [2]: 30500 nM (active)
- outcome [3]: inactive
- AC50 [4]: 34600 nM (active)
- outcome [5]: inactive
- outcome [6]: inactive
- outcome [7]: inactive
- outcome [8]: inactive
- outcome [9]: inactive
- outcome [10]: inactive
- outcome [11]: inactive
- outcome [12]: inactive
- outcome [13]: inactive
- outcome [14]: inactive
- outcome [15]: inactive
- outcome [16]: inactive
- outcome [17]: inactive
- outcome [18]: inactive
- outcome [19]: inactive

Compound: COC(=O)c1ccccc1C(=O)O
- outcome [1]: inactive
- outcome [2]: inactive
- outcome [3]: inactive
- outcome [4]: inactive
- outcome [5]: inactive
- outcome [6]: inactive
- outcome [7]: inactive
- outcome [8]: inactive
- outcome [9]: inactive
- outcome [10]: inactive
- outcome [11]: inactive
- outcome [12]: inactive
- outcome [13]: inactive
- outcome [14]: inactive
- outcome [15]: inactive
- outcome [16]: inactive
- outcome [17]: inactive
- outcome [18]: inactive
- outcome [19]: inactive

Compound: CCC(C)OC(=O)N1CCCCC1CCO (centres undefined)
- outcome [1]: inactive
- outcome [2]: inactive
- outcome [3]: inactive
- outcome [4]: inactive
- outcome [5]: inactive
- outcome [6]: inactive
- outcome [7]: inactive
- outcome [8]: inactive
- outcome [9]: inactive
- outcome [10]: inactive
- outcome [11]: inactive
- outcome [12]: inactive
- outcome [13]: inactive
- outcome [14]: inactive
- outcome [15]: inactive
- outcome [16]: inactive
- outcome [17]: inactive
- outcome [18]: inactive
- outcome [19]: inactive

Compound: CC(=O)[C@H]1CC[C@H]2[C@@H]3CCC4=CC(=O)CC[C@]4(C)[C@H]3CC[C@]12C
- outcome [2]: inactive
- outcome [20]: inactive
- outcome [3]: inactive
- outcome [4]: inactive
- outcome [5]: inactive
- outcome [6]: inactive
- outcome [7]: inactive
- outcome [8]: inactive
- outcome [9]: inactive
- AC50 [10]: 8610 nM (active)
- outcome [11]: inactive
- outcome [12]: inactive
- AC50 [13]: 3950 nM (active)
- AC50 [14]: 12700 nM (active)
- outcome [15]: inactive
- outcome [16]: inactive
- outcome [17]: inactive
- outcome [18]: inactive
- outcome [19]: inactive

Compound: CCOC(=O)NCCOc1ccc(Oc2ccccc2)cc1
- outcome [1]: inactive
- outcome [2]: inactive
- outcome [3]: inactive
- outcome [4]: inactive
- outcome [5]: inactive
- outcome [6]: inactive
- outcome [7]: inactive
- outcome [8]: inactive
- outcome [9]: inactive
- outcome [10]: inactive
- outcome [11]: inactive
- outcome [12]: inactive
- outcome [13]: inactive
- AC50 [14]: 7680 nM (active)
- outcome [15]: inactive
- outcome [16]: inactive
- outcome [17]: inactive
- outcome [18]: inactive
- outcome [19]: inactive

Compound: O=C(Nc1ccc([N+](=O)[O-])cc1Cl)c1cc(Cl)ccc1O
- AC50 [1]: 412 nM (active)
- AC50 [2]: 302 nM (active)
- outcome [3]: inactive
- outcome [4]: inactive
- AC50 [6]: 148 nM (active)
- AC50 [7]: 308 nM (active)
- outcome [8]: inactive
- AC50 [9]: 2270 nM (active)
- AC50 [10]: 899 nM (active)
- outcome [11]: inactive
- outcome [12]: inactive
- outcome [13]: inactive
- AC50 [14]: 1030 nM (active)
- AC50 [15]: 764 nM (active)
- AC50 [16]: 1560 nM (active)
- AC50 [17]: 826 nM (active)
- AC50 [18]: 643 nM (active)
- outcome [19]: inactive

Compound: COC(=O)c1ccc(I)cc1S(=O)(=O)NC(=O)Nc1nc(C)nc(OC)n1
- outcome [1]: inactive
- outcome [2]: inactive
- outcome [3]: inactive
- outcome [4]: inactive
- outcome [5]: inactive
- outcome [6]: inactive
- outcome [7]: inactive
- outcome [8]: inactive
- outcome [9]: inactive
- outcome [10]: inactive
- outcome [11]: inactive
- outcome [12]: inactive
- outcome [13]: inactive
- outcome [14]: inactive
- outcome [15]: inactive
- outcome [16]: inactive
- outcome [17]: inactive
- outcome [18]: inactive
- outcome [19]: inactive
